# Source: PubChem BioAssay
# Values without a mark were called inactive. For some of these results: Results with a measured potency or affinity are listed apart. Activity calls are given as the source filed them. Unless noted, no rule for the calls is given here.
# Assays:
# [1] = antimalarial activity against Dd2 strain (AID 2302;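 active = growth inhibition above 50% at the single 2 µM test dose, taken to imply half-maximal potency below 2 µM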;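 also: 0% = DMSO untreated growth and 100% = chloroquine plus artemisinin killed control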); details: P. falciparum Dd2 in RBCs, LDH growth readout, 72 h; at 2 µM; hits give high values
# [2] = human hepatoma cell viability loss – ATP luminescence, cytotoxicity control for P. falciparum antimalarial project, primary screen (AID 2303;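 active = inhibition above 50%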;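 also: 0% = DMSO wells and 100% = digitonin-killed cells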); details: HepG2 viability, 24-48 h, at 10 µM, hits give high values
# [3] = target: L-lactate dehydrogenase (Plasmodium falciparum (isolate CDC / Honduras)) (UniProt Q27743); experiment: PfLDH activity inhibition – cell lysate, 3D7 strain, counter-screen for P. falciparum growth inhibition project (AID 2304);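 also: 0% = vehicle and 100% = reference inhibitor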; details: P. falciparum 3D7 crude extract, LDH APAD/NBT absorbance; at 2 µM; hits give high values
# [4] = inhibition of 3D7 malaria parasite growth – strain 3D7 (AID 2306);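 also: 0% = DMSO wells and 100% = chloroquine plus artemisinin control wells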; details: P. falciparum 3D7 erythrocytic growth, LDH absorbance, 72 h; at 2 µM; hits give high values
# [5] = target: Calcium-dependent protein kinase 1 (Plasmodium falciparum (isolate 3D7)) (UniProt P62344); experiment: PfCDPK1 kinase inhibitors, biochemical, TCAMS library (AID 1159585; cut-off not given, nearly all actives have IC50 up to about 0.98 µM;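 also: inhibitors leave more ATP so luminescence rises with inhibition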); details: recombinant PfCDPK1, Kinase-Glo ATP depletion luminescence
# [6] = target: Plasmodium falciparum protein kinase 6 (PK6, PF3D7_1337100) (UniProt Q8IDW1); experiment: PfPK6 kinase inhibitors, biochemical, TCAMS library (AID 1159586); details: recombinant PfPK6, Kinase-Glo ATP depletion luminescence
# [7] = target: Protein kinase 7 (PK7), Plasmodium falciparum 3D7 (PF3D7_0213400) (UniProt Q7YTF7); experiment: inhibition of Plasmodium PK7 catalytic activity – biochemical, TCAMS antimalarial set, Kinase-Glo luminescence (AID 1159587); details: recombinant PfPK7, Kinase-Glo ATP depletion luminescence
# [8] = target: Calcium-dependent protein kinase 4 (Plasmodium falciparum (isolate 3D7)) (UniProt Q8IBS5); experiment: PfCDPK4 kinase inhibitors, biochemical, TCAMS library (AID 1159588; cut-off not given, nearly all actives have IC50 up to about 0.91 µM); details: recombinant PfCDPK4, Kinase-Glo ATP depletion luminescence
# Calcium-dependent protein kinase 4 (Plasmodium falciparum (isolate 3D7)), sequence (Q8IBS5 whole entry, looked up): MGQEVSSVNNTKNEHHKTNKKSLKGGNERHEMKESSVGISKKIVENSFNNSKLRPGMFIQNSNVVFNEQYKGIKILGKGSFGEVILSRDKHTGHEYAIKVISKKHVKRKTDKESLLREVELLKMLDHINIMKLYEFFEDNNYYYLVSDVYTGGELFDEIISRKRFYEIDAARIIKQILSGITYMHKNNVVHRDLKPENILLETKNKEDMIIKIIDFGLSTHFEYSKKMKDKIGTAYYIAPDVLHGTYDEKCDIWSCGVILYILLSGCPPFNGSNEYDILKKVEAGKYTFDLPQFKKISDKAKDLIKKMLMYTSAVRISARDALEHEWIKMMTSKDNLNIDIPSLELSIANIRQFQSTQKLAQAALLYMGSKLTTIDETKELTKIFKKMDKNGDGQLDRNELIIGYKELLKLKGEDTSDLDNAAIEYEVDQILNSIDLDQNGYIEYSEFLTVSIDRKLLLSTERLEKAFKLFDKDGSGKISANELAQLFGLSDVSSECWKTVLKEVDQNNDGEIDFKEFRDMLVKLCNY
# Protein kinase 7 (PK7), Plasmodium falciparum 3D7 (PF3D7_0213400), sequence (Q7YTF7 1-343): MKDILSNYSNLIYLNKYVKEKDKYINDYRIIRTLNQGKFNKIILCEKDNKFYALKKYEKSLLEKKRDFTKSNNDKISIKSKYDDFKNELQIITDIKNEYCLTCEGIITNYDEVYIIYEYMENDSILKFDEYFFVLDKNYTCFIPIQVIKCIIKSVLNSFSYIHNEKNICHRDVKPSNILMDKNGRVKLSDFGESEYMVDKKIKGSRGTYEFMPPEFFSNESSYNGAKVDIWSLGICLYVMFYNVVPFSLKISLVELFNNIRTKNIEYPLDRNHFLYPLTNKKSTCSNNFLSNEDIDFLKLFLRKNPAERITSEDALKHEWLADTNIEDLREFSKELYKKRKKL
# L-lactate dehydrogenase (Plasmodium falciparum (isolate CDC / Honduras)), sequence (Q27743 whole entry, looked up): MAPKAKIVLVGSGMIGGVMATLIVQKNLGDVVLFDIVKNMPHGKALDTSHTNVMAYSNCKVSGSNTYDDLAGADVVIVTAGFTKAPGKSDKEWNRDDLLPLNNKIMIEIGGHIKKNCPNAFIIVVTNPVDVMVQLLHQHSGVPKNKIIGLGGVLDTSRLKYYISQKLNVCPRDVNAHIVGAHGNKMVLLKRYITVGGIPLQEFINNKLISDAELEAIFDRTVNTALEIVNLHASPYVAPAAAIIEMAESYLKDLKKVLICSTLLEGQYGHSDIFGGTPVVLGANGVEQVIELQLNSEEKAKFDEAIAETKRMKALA
# Calcium-dependent protein kinase 1 (Plasmodium falciparum (isolate 3D7)), sequence (P62344 whole entry, looked up): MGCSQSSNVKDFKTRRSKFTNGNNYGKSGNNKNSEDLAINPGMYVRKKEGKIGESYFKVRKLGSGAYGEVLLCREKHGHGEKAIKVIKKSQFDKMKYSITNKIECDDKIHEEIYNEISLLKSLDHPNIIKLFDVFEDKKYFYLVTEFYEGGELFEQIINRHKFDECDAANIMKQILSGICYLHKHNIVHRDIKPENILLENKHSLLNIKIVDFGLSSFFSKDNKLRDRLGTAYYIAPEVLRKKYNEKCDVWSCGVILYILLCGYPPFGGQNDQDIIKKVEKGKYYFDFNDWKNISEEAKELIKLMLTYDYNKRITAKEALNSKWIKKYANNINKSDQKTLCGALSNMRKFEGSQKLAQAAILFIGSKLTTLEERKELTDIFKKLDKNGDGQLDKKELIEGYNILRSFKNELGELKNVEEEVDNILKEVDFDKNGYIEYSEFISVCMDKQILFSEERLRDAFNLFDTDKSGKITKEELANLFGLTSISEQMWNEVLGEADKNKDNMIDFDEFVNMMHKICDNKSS
# Plasmodium falciparum protein kinase 6 (PK6, PF3D7_1337100), sequence (Q8IDW1 1-305): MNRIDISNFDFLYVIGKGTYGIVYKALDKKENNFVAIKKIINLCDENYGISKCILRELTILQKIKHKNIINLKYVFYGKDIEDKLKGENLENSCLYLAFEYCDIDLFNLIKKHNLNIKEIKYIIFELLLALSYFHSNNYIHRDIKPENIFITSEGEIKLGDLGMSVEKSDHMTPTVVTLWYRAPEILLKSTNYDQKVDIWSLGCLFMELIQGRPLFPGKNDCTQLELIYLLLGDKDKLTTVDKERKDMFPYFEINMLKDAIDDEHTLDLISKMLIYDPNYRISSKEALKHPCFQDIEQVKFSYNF
SMILES,growth inhibition [1],inhibition [2],inhibition [3] [%],growth inhibition [4],outcome [5],outcome [6],outcome [7],outcome [8]
COc1ccc(Nc2nccc(N3CCC(NC(=O)C(C)c4ccc(Cl)cc4)C3)n2)cc1 (stereo not drawn),97% (active),35%,-4,85% (active),inactive,inactive,inactive,inactive
C#CCCOc1ccc2ccccc2c1CNCCCCCCNCc1c(OCCC#C)ccc2ccccc12,65% (active),100% (active),2,100% (active),inactive,inactive,inactive,inactive
O=C(NC1CCC(CCN2CCc3ccc(-c4cnccn4)cc3CC2)CC1)c1cccc(-n2cccn2)c1 (stereo not drawn),1%,23%,-3,93% (active),inactive,inactive,inactive,inactive
COc1ccc(N2C(=O)C3C(C2=O)C2(C)c4ccccc4C3(C)c3ccccc32)c([N+](=O)[O-])c1 (stereo not drawn),54% (active),11%,7,99% (active),inactive,inactive,inactive,inactive
CN1CCN(c2ccc(-c3cc(-c4cc(F)c(F)c(F)c4)cnc3N)cc2)CC1,12%,58% (active),-4,88% (active),inactive,inactive,inactive,inactive
COc1ccc2cc(-c3nc(-c4c(Cl)cccc4Cl)[nH]c3-c3ccnc(NCCCN4CCN(C)CC4)c3)ccc2c1,80% (active),10%,-5,98% (active),inactive,inactive,inactive,inactive
Cc1cccc(CNc2nc(C)cc(N[C@@H](Cc3ccccc3)C(=O)NC3CCCC3)n2)c1,97% (active),51% (active),-3,100% (active),inactive,inactive,inactive,inactive
COc1ccc2nccc([C@@H](O)CN3CCC(NCC4COc5ccccc5O4)CC3)c2c1 (stereo partly drawn),94% (active),17%,4,98% (active),inactive,inactive,inactive,inactive
CC(=O)Nc1ncc(C(=O)Nc2cccc(-c3cccc(-c4nc5ccc(F)cc5[nH]4)c3)c2)s1,93% (active),27%,5,101% (active),inactive,inactive,inactive,inactive
Nc1nc(N)c2c(ccc3nn(Cc4cccnc4)cc32)n1,0%,41%,0,96% (active),inactive,inactive,inactive,inactive
N#Cc1cccc(NC(=O)Nc2cccc(-c3cccc(-c4nc5ccccc5[nH]4)c3)c2)c1,96% (active),46%,3,100% (active),inactive,inactive,inactive,inactive
FC(F)(F)c1cccc(CNCC2CCN(CC3CCCCC3)CC2)c1,24%,21%,3,101% (active),inactive,inactive,inactive,inactive
CN(C)Cc1ccc(-c2cccc(NC(=O)c3cccc(Cl)c3)c2)cc1,12%,18%,-6,96% (active),inactive,inactive,inactive,inactive
OCCN1CCN(Cc2ccc(-c3ccc(-c4nc5ccccc5[nH]4)cc3)cc2)CC1,58% (active),6%,-1,100% (active),inactive,inactive,inactive,inactive
Cc1cccc2[nH]c(-c3cccc(-c4ccc(NC(=O)c5ccc(=O)[nH]n5)cc4)c3)nc12,27%,18%,1,101% (active),inactive,inactive,inactive,inactive
CCCNC[C@@H](O)[C@H](Cc1ccccc1)NC(=O)c1cc2c3c(c1)c(CC)cn3CCS(=O)(=O)N2C,98% (active),-4%,2,97% (active),inactive,inactive,inactive,inactive
N#Cc1c(-c2ccccc2)cn2c1[nH]c(=O)c1ccccc12,95% (active),-1%,1,92% (active),inactive,inactive,inactive,inactive
COc1ccc(NC(=O)/C=C/c2ccc(Cl)c(C(F)(F)F)c2)cc1OCCN(C(C)C)C(C)C,28%,18%,-1,95% (active),inactive,inactive,inactive,inactive
O=C(Nc1ccccc1)N(Cc1ccc(-c2cccc(CNCc3ccc4c(c3)OCO4)c2)cc1)C1CCN(Cc2ccccc2)CC1,65% (active),29%,-1,100% (active),inactive,inactive,inactive,inactive
CCCCNCc1ccc(OCc2cccc(COc3ccc(CNCCCC)cc3)c2)cc1,35%,98% (active),5,100% (active),inactive,inactive,inactive,inactive
O=C(Nc1ccc(Cn2ncc(N3CCCNCC3)c(Cl)c2=O)cc1)Nc1ccc(OCc2ccccc2)cc1,32%,15%,5,90% (active),inactive,inactive,inactive,inactive

SMILES,growth inhibition [1],inhibition [2],inhibition [3] [%],growth inhibition [4],outcome [5],outcome [6],outcome [7],outcome [8]
Cc1cccc(C(=O)Nc2ccnc(N3CCC(N(C)Cc4ccc(C#N)cc4)CC3)c2)c1,6%,12%,-4,94% (active),inactive,inactive,inactive,inactive
CN1CCC(C(=O)N(Cc2ccc(-c3ccc(CNCCc4ccccc4)cn3)cc2)C2CCN(Cc3ccccc3)CC2)CC1,99% (active),24%,-6,100% (active),inactive,inactive,inactive,inactive
CCN1CCC(N(Cc2ccc(-c3ccc(C(F)(F)F)cc3)cc2)C(=O)Cn2c(CCc3cccc(F)c3F)cc(=O)c3ccccc32)CC1,94% (active),100% (active),3,94% (active),inactive,inactive,inactive,inactive
CCN(CCCN1CCCCC1)c1cc(C)nc(Nc2ccc(Cl)c(C(F)(F)F)c2)n1,55% (active),43%,2,96% (active),inactive,inactive,inactive,inactive
CC1CC(C)CN(CC(O)CNC(=O)Nc2ccc(Br)cc2)C1 (stereo not drawn),44%,13%,5,94% (active),inactive,inactive,inactive,inactive
Clc1ccc(CNCCCCCCNCc2ccc(Cl)cc2)cc1,28%,53% (active),1,96% (active),inactive,inactive,inactive,inactive
O=C(Nc1ccc(-c2cccc(-c3nc4ccc(C(F)(F)F)cc4[nH]3)c2)cc1)c1ccoc1,13%,52% (active),-9,96% (active),inactive,inactive,inactive,inactive
CCCCCCCNCCNc1cc(C)nc2ccccc12,99% (active),58% (active),-4,100% (active),inactive,inactive,inactive,inactive
c1cc(CN2CCCCC2)cc(-c2ccc(-c3nc4ccccc4[nH]3)cc2)c1,88% (active),9%,-2,101% (active),inactive,inactive,inactive,inactive
O=S(=O)(NCCN1CCCC1)c1ccc(-c2cccc(CNC3Cc4ccccc4C3)c2)s1,69% (active),57% (active),2,98% (active),inactive,inactive,inactive,inactive
FC(F)(F)c1ccc(COc2cc(Cl)ccc2Cn2ccnc2)cc1,0%,13%,-5,95% (active),inactive,inactive,inactive,inactive
FC(F)(F)c1cc(C(F)(F)F)c2cc(CNCCCNc3nc4ccccc4[nH]3)[nH]c2c1,99% (active),99% (active),0,100% (active),inactive,inactive,inactive,inactive
CCC1(CC)N=C(N)N=C(N)C1c1ccc(Cl)c(Cl)c1 (stereo not drawn),20%,-16%,7,98% (active),inactive,inactive,inactive,inactive
CCCCCN1CCCC1CNS(=O)(=O)c1ccc(C(=O)Nc2ccc(C(F)(F)F)cc2)cc1 (stereo not drawn),-3%,19%,-2,87% (active),inactive,inactive,inactive,inactive
COc1cccc(CCc2cccc(CNC(C)=O)c2)c1,-2%,2%,-2,88% (active),inactive,inactive,inactive,inactive
CCCCc1ccc(NC(=O)Nc2ccc3c(c2)CCNCC3)cc1,43%,16%,0,95% (active),inactive,inactive,inactive,inactive
CCNc1cc(C(=O)N[C@@H](Cc2ccccc2)[C@H](O)CNCCc2cccc3ccccc23)cc(N2CCCC2=O)c1,39%,12%,3,86% (active),inactive,inactive,inactive,inactive
Cc1cccc2[nH]c(-c3ccc(-c4ccc(CN5CCN(c6ccncc6)CC5)cc4)s3)nc12,98% (active),85% (active),2,102% (active),inactive,inactive,inactive,inactive
O=C(Nc1ccc(S(=O)(=O)N2CCCCC2)cc1)c1cc(-c2ccccc2O)n[nH]1,81% (active),13%,-2,94% (active),inactive,inactive,inactive,inactive
CCOC(=O)c1c(CCc2ccc(C(F)(F)F)cc2)nc2c(c1-c1ccc(C(=O)N[C@@H](C)c3ccncc3)cc1)C(=O)N1CCC[C@@H]21,68% (active),-3%,-2,85% (active),inactive,inactive,inactive,inactive
